Data from PubChem BioAssay (NCATS).
Inconclusive results are not listed. Active and inactive are the calls of the source. The call rests on the fitted dose curve; in most records, active means well fitted inhibition curve with a large enough effect; inconclusive means small, poorly fitted or top-dose-only effect; inactive means flat fitted curve, though single readings scatter.

What was measured:
PC26 = experiment: qHTS profiling for inhibitors of Plasmodium falciparum proliferation (AID 504749);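 further: 0% = DMSO vehicle and full inhibition = artemisinin control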; details: P. falciparum in erythrocytes, SYBR Green DNA, 72 h; series mostly up to 28.7 µM
Outline: (§1)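 Parasite proliferation within erythrocytes, 72 h exposure. Endpoint: SYBR Green I fluorescence after overnight lysis at room temperature. Controls: 0.29 uM artemisinin, DMSO.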

PC49 = experiment: as above; details: P. falciparum in erythrocytes, SYBR Green DNA, 72 h; series mostly up to 28.7 µM
Outline: as §1

SC27B = experiment: as above; details: P. falciparum in erythrocytes, SYBR Green DNA, 72 h; series mostly up to 28.7 µM
Outline: as §1

TAB109 = experiment: as above; details: P. falciparum in erythrocytes, SYBR Green DNA, 72 h; series mostly up to 28.7 µM
Outline: as §1

TAB113 = experiment: as above; details: P. falciparum in erythrocytes, SYBR Green DNA, 72 h; series mostly up to 28.7 µM
Outline: as §1

TAB165 = experiment: as above; details: P. falciparum in erythrocytes, SYBR Green DNA, 72 h; series mostly up to 28.7 µM
Outline: as §1

CRL-7250 = normal cell line; experiment: Cytotoxic Profiling of Annotated Libraries Using Quantitative High-Throughput Screening (AID 1296008); details: Five cell lines viability, CellTiter-Glo ATP luminescence, 48-72 h; active compounds read low; on max response: on the % scale 0 is the no-effect control and ±100 the full control effect
Outline: (§2)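 Compounds were pin-transferred onto cells and incubated 48 or 72 hr at 37 degree Celsius, 95% humidity. CellTiter-Glo was added, plates sat 10 min at room temperature, then ATP-coupled luminescence was imaged as the viability read-out.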

HEK293 = experiment: as above; details: Five cell lines viability, CellTiter-Glo ATP luminescence, 48-72 h; active compounds read low
Outline: as §2

HaCat [1] = experiment: as above; details: Five cell lines viability, CellTiter-Glo ATP luminescence, 48-72 h; active compounds read low
Outline: as §2

KB-3-1 = experiment: as above; details: Five cell lines viability, CellTiter-Glo ATP luminescence, 48-72 h, active compounds read low
Outline: as §2

NIH3T3 [2] = experiment: as above; details: Five cell lines viability, CellTiter-Glo ATP luminescence, 48-72 h; active compounds read low
Outline: as §2

MCC-13 = experiment: qHTS assay to identify novel small-molecules to repurpose for Merkel cell carcinoma treatment (AID 1296009); details: MCC and control cell lines, CellTiter-Glo viability, 72 h; series mostly up to 46 µM
Outline: (§3)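 qHTS format: cells treated with library compounds in DMSO across 8 (NPC) or 11 (MIPE) concentrations. Readout after 72 hr at 37 degree celsius was CellTiter-Glo luminescence.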

MKL-1 = experiment: as above; details: MCC and control cell lines, CellTiter-Glo viability, 72 h; series mostly up to 46 µM
Outline: as §3

MKL-2 = experiment: as above; details: MCC and control cell lines, CellTiter-Glo viability, 72 h; series mostly up to 46 µM
Outline: as §3

NIH3T3 [3] = experiment: as above; details: MCC and control cell lines, CellTiter-Glo viability, 72 h; at 44.8 µM (top of the series) unless noted
Outline: as §3

UISO = experiment: as above; details: MCC and control cell lines, CellTiter-Glo viability, 72 h; series mostly up to 46 µM
Outline: as §3

W2 = experiment: qHTS profiling for inhibitors of Plasmodium falciparum proliferation (AID 504749);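 further: 0% = DMSO vehicle and full inhibition = artemisinin control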; details: P. falciparum in erythrocytes, SYBR Green DNA, 72 h; series mostly up to 28.7 µM
Outline: as §1

MCC-26 = experiment: qHTS assay to identify novel small-molecules to repurpose for Merkel cell carcinoma treatment (AID 1296009); details: MCC and control cell lines, CellTiter-Glo viability, 72 h; series mostly up to 46 µM
Outline: as §3

HACAT [4] = experiment: as above; details: MCC and control cell lines, CellTiter-Glo viability, 72 h; at 44.8 µM (top of the series) unless noted
Outline: as §3

HEK293T = experiment: as above; details: MCC and control cell lines, CellTiter-Glo viability, 72 h; at 44.8 µM (top of the series) unless noted
Outline: as §3
Further: nearly all actives have a fitted effect of over 60% in size.

NNc1nnc(NN)c2ccccc12
inactive: Potency (PC26) | Potency (PC49) | Potency (SC27B) | Potency (TAB109) | Potency (TAB113) | Potency (TAB165) | max response (CRL-7250) 4.89% | max response (HEK293) -11.7% | max response (HaCat [1]) 3.01% | max response (KB-3-1) -5.02% | outcome (NIH3T3 [2]) | outcome (MCC-13) | outcome (MKL-1) | outcome (MKL-2) | outcome (NIH3T3 [3]) | outcome (UISO)

CCCCCCCCCCCCCCCCCCO
inactive: Potency (PC26) | Potency (PC49) | Potency (SC27B) | Potency (TAB109) | Potency (TAB113) | Potency (TAB165) | Potency (W2) | max response (CRL-7250) 0.886% | max response (HEK293) -5.18% | max response (HaCat [1]) -4.21% | max response (KB-3-1) 12.1% | outcome (NIH3T3 [2]) | outcome (MCC-13) | outcome (MCC-26) | outcome (MKL-1) | outcome (MKL-2) | outcome (NIH3T3 [3]) | outcome (UISO)

O=C(CN1CCNCC1)NC1CCCCC1
inactive: Potency (PC26) | Potency (PC49) | Potency (SC27B) | Potency (TAB109) | Potency (TAB113) | Potency (TAB165) | Potency (W2) | max response (CRL-7250) -5.07% | max response (HEK293) -4.92% | max response (HaCat [1]) 0.716% | max response (KB-3-1) 2.43% | outcome (NIH3T3 [2]) inactive; activator | outcome (MCC-13) | outcome (MCC-26) | outcome (MKL-1) | outcome (MKL-2) | outcome (NIH3T3 [3]) inactive; activator | outcome (UISO)

CCCCCC(C)N (stereo not given)
inactive: Potency (PC26) | Potency (PC49) | Potency (SC27B) | Potency (TAB113) | Potency (TAB165) | max response (CRL-7250) -6.66% | max response (HEK293) -4.16% | max response (HaCat [1]) -0.897% | max response (KB-3-1) -3.94% | max response (NIH3T3 [2]) 3.25% | outcome (MCC-13) | outcome (MCC-26) | outcome (MKL-1) | outcome (MKL-2) | outcome (UISO)

CC(C)(C)C(=O)OCOC(=O)[C@@H]1N2C(=O)[C@@H](NC(=O)[C@H](N)c3ccccc3)[C@H]2SC1(C)C
inactive: Potency (PC26) | Potency (PC49) | Potency (SC27B) | Potency (TAB109) | Potency (TAB113) | Potency (TAB165) | Potency (W2) | max response (CRL-7250) -7.59% | max response (HEK293) -3.05% | max response (HaCat [1]) -3.68% | max response (KB-3-1) -7.55% | max response (NIH3T3 [2]) -5.28% | outcome (MCC-13) | outcome (MCC-26) | outcome (MKL-1) | outcome (MKL-2) | outcome (UISO)

Cc1[nH]c(C)c(Cl)c(=O)c1Cl
inactive: Potency (PC49) | Potency (SC27B) | Potency (TAB109) | Potency (TAB113) | outcome (CRL-7250) | max response (HEK293) -10% | max response (HaCat [1]) -2.26% | max response (KB-3-1) -14.2% | max response (NIH3T3 [2]) -10.7% | outcome (MCC-13) | outcome (MCC-26) | outcome (MKL-1) | outcome (MKL-2) | outcome (UISO)

Cc1c(C)c2c(c(C)c1OC(=O)c1cccnc1)CC[C@@](C)(CCC[C@H](C)CCC[C@H](C)CCCC(C)C)O2
inactive: Potency (PC26) | Potency (PC49) | Potency (SC27B) | Potency (TAB109) | Potency (TAB113) | Potency (TAB165) | Potency (W2) | outcome (CRL-7250) | max response (HEK293) -1.31% | max response (HaCat [1]) 0.9% | max response (KB-3-1) 1.29% | outcome (NIH3T3 [2]) | outcome (MCC-13) | outcome (MKL-1) | outcome (MKL-2) | outcome (NIH3T3 [3]) | outcome (UISO)

CCOC(N)=O
inactive: Potency (PC26) | Potency (PC49) | Potency (SC27B) | Potency (TAB109) | Potency (TAB113) | Potency (TAB165) | Potency (W2) | max response (CRL-7250) 1.79% | max response (HEK293) -1.46% | max response (HaCat [1]) -12.1% | max response (KB-3-1) -7.14% | outcome (NIH3T3 [2]) | outcome (MCC-13) | outcome (MCC-26) | outcome (MKL-1) | outcome (MKL-2) | outcome (NIH3T3 [3]) | outcome (UISO)

O=c1[nH]c2cc(C(F)(F)F)c(N3CCOCC3)cc2n(CP(=O)(O)O)c1=O
inactive: Potency (PC26) | Potency (PC49) | Potency (SC27B) | Potency (TAB109) | Potency (TAB113) | Potency (TAB165) | Potency (W2) | outcome (CRL-7250) | max response (HEK293) 2.88% | max response (HaCat [1]) 2.4% | max response (KB-3-1) 8.61% | outcome (NIH3T3 [2]) | outcome (MCC-13) | outcome (MCC-26) | outcome (MKL-1) | outcome (MKL-2) | outcome (NIH3T3 [3]) | outcome (UISO)

O=C(CCBr)N1CCN(C(=O)CCBr)CC1
inactive: Potency (PC26) | Potency (PC49) | Potency (SC27B) | Potency (TAB109) | Potency (TAB113) | Potency (TAB165) | Potency (W2) | max response (CRL-7250) -5.81% | max response (HEK293) 0.232% | max response (HaCat [1]) -10.3% | max response (KB-3-1) -5.88% | outcome (NIH3T3 [2]) | outcome (MCC-13) | outcome (MKL-1) | outcome (MKL-2) | outcome (NIH3T3 [3]) | outcome (UISO)

CCCCC1(COC(=O)CCC(=O)O)C(=O)N(c2ccccc2)N(c2ccccc2)C1=O
inactive: Potency (PC26) | Potency (PC49) | Potency (SC27B) | Potency (TAB109) | Potency (TAB113) | Potency (TAB165) | Potency (W2) | outcome (CRL-7250) | max response (HEK293) -6.41% | max response (HaCat [1]) -4.26% | max response (KB-3-1) 2.02% | outcome (NIH3T3 [2]) | outcome (MCC-13) | outcome (MCC-26) | outcome (MKL-1) | outcome (MKL-2) | outcome (NIH3T3 [3]) | outcome (UISO)

NC(=O)CC[C@@H](N)C(=O)O
inactive: Potency (PC26) | Potency (PC49) | Potency (SC27B) | Potency (TAB109) | Potency (TAB113) | Potency (TAB165) | Potency (W2) | max response (CRL-7250) -0.379% | max response (HEK293) -7.81% | max response (HaCat [1]) -14.8% | max response (KB-3-1) -2.46% | max response (NIH3T3 [2]) 0.058% | outcome (MCC-13) | outcome (MCC-26) | outcome (MKL-1) | outcome (MKL-2) | outcome (UISO)

CCCCCCCC(=O)OCC(O)CO (stereo not given)
inactive: Potency (PC26) | Potency (PC49) | Potency (SC27B) | Potency (TAB109) | Potency (TAB113) | Potency (TAB165) | Potency (W2) | max response (CRL-7250) -18.7% | max response (HEK293) -8.91% | max response (HaCat [1]) -12% | max response (KB-3-1) -2.18% | max response (NIH3T3 [2]) -10.3% | outcome (MCC-13) | outcome (MKL-1) | outcome (MKL-2) | outcome (UISO)

CCCCCOC(=O)Nc1nc(=O)n([C@@H]2O[C@H](C)[C@@H](O)[C@H]2O)cc1F
inactive: outcome (CRL-7250) | outcome (HEK293) | outcome (HaCat [1]) | max response (NIH3T3 [2]) 3.66% | outcome (HACAT [4]) | outcome (HEK293T) | outcome (MCC-13) | outcome (MCC-26) | outcome (MKL-1) | outcome (MKL-2) | outcome (UISO)
